Source: PubChem BioAssay (National Center for Advancing Translational Sciences (NCATS))
B2AR arrestin ag: beta-arrestin recruitment by human beta2-adrenergic receptor ligands | P07550 | HTLA Tango cells, beta-arrestin recruitment, luciferase luminescence, 18 h | Potency, µM (highest dose often 46.1 µM), hits mostly activators | 44,000 tested, under 10 active;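 further: potency means the concentration at half of the fitted maximal effect; 0% = DMSO and full agonism = EC100 isoproterenol or metaproterenol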
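Luminescence read-out: arrestin recruitment to recombinant beta2-AR releases tTA, inducing luciferase. Cells exposed 18 hr at 37 degrees C to up to 46 microM compound; %Activity from corrected signal, concentration-response curves classified by r2, magnitude and efficacy.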
FH mod: Identification of activators of human fumarate hydratase by quantitative high-throughput screening | FH coupled MDH/diaphorase resazurin fluorescence, 15 min | 54,000 tested, 0.22% active | Fumarate hydratase, mitochondrial (Homo sapiens), P07954 | Potency, µM (titrated, usually from 79.9 µM), inactives show at the highest dose activity change, negative = inhibition, most hits filed as inhibitors; further: potency means the concentration at half of the fitted maximal effect; on the % scale 0 is the no-effect control and ±100 the full control effect; the screen sought activators but most active calls are inhibition curves; nearly all actives have a fitted effect of over 45% in size
Target sequence (P07954 whole entry, looked up): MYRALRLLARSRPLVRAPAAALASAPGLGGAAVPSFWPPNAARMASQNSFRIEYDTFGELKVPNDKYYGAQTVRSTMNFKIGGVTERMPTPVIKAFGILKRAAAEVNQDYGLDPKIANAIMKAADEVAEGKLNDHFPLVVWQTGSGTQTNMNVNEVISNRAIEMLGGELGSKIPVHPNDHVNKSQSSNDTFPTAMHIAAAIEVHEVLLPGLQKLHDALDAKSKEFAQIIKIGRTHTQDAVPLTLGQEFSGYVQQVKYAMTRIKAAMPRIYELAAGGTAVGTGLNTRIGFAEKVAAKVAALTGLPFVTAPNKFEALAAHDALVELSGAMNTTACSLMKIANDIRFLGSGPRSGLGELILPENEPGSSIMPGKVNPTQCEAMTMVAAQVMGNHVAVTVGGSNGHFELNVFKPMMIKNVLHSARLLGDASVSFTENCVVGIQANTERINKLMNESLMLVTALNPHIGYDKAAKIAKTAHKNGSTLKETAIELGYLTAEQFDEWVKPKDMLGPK
HTT promoter inh: inhibits huntingtin promoter activity; Potency, µM (titrated, usually from 57.5 µM), without a hit: at the highest dose activity change, negative = inhibition, most hits filed as inhibitors; AID 1508623; 48,000 tested, 0.93% active; HEK293 HTT promoter firefly luciferase reporter, 24 h; further: potency means the concentration at half of the fitted maximal effect; nearly all actives have a fitted effect of over 50% in size
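HEK293 cells carrying firefly luciferase reporters were seeded at 2,500 per well in Opti-MEM and cultured for 24 h. They were then treated with compounds at up to 57.5 uM final for 24 h at 37 degrees C before Dual-Glo luminescence readout.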
HTT-AS act: activators of huntingtin-antisense promoter activity. HEK293 HTT-AS promoter firefly luciferase reporter, 24 h; response scale: percent change from vehicle, -100% = no light. Potency, µM (highest dose often 57.5 µM), for the others: top-dose activity change, positive = activation, hits mostly activators. 48,000 tested, 0.24% active; further: potency means the concentration at half of the fitted maximal effect; nearly all actives have a fitted effect of over 55% in size
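Firefly luciferase signal from promoter-reporter HEK293 cells was scaled between vehicle (0%) and zero RLU (-100%). Compounds were tested at final concentrations of up to 57.5 uM over 24 h at 37 degrees C. PTC124 at 50 uM final served as control inhibitor.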
GALC G270D act: raises human GALC G270D mutant activity in cells. 145M-Twi-hGALC-G270D cells, HMU-beta-Gal fluorescence, 48 h. Potency, µM (series often up to 57.5 µM), usual class: activators. 45,000 tested, 0.1% active. AID 1159614; further: potency means the concentration at half of the fitted maximal effect; 0% is about no effect; nearly all actives have a fitted effect of over 65% in size
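qHTS, 1536-well; 145M-Twi-hGALC-G270D cells (WT line also made) in DMEM/F12 + 10% FBS; compound incubation on live cells; HMU-β-gal 0.1 mM final, pH 5.2, NaTC; carbonate stop; fluorescence increase = enhanced residual activity.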
GPR32 ag: activates human resolvin D1 receptor GPR32; CHO-K1 GPR32 beta-arrestin PathHunter luminescence, 90 min; zero percent set by DMSO-only wells; activation, % at 76.9 µM; AID 1346428; 48,000 tested, 2.5% active;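 active means activation of at least 60% and not above a set upper limit, about 1 call in 100 departs from these limits; inconclusive means activation of 40% to 60%, or above that upper limit; inactive means activation under 40%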; further: 0% is about no effect
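Step 1: seed CHO-K1 GPR32 beta-arrestin cells, 2,500/well, overnight at 37 °C. Step 2: add compounds, 90 min at 37 °C. Step 3: detection reagent, 1 h ambient, then luminescence.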
Numbers without * were called inactive; i = inactive; ? = inconclusive; · = no result given; [ ] = remark or other dose. This is a sample that favours compounds with a hit; in the whole collection about 3.7% have one here. Unless noted, the call rests on the fitted dose curve; in most records, active means well fitted curve in the direction sought with a large enough effect; inconclusive means small, poorly fitted or top-dose-only effect, or another doubt; inactive means no such curve, though single readings can be large; an effect the other way counts as inactive or inconclusive.

SMILES	B2AR arrestin ag	FH mod	HTT promoter inh	HTT-AS act	GALC G270D act	GPR32 ag
COc1ccc(CCNC(=O)Cn2nc(C)c3c(C)n(-c4ccc(C)cc4)nc3c2=O)c(OC)c1	i	-14%	2.5µM*	-68%	i	-3
C=C[C@@]1(C)C=C2C(=O)C(O)=C3[C@](C)(C(=O)O)CC[C@@H]4C[C@]34[C@]2(O)C(=O)C1	·	1%[53.3 µM]	·	·	·	·
CC(C)c1cccc(C(C)C)c1NC(=O)Nc1ccc(Sc2ccc([N+](=O)[O-])cc2)cc1	·	-6%	·	·	·	·
CCCCN1CC(c2nc3ccccc3n2CCCCOc2c(C)cccc2C)CC1=O (stereo unspecified)	i	-35%	?	-50%	i	72*
COc1cccc(CNC(=O)Cn2c(=O)oc3cc(S(=O)(=O)N4CCCCCC4)ccc32)c1	i	-6%	?	-24%	i	76*
Cc1ccc(S(=O)(=O)NCC(Nc2cccc(Cl)c2)c2ccccc2)cc1 (stereo unspecified)	i	?	25µM*	-56%	i	?
CCN1CCN(Cc2ccc(Nc3ncc(F)c(-c4cc(F)c5nc(C)n(C(C)C)c5c4)n3)nc2)CC1	·	-2%	·	·	·	·
Cc1nc(C)c(-c2ccc(C3CCC(CC(=O)O)CC3)cc2)nc1C(N)=O (stereo unspecified)	·	0%	·	·	·	·
C[C@H]1O[C@@H](O[C@H]2CC[C@@]3(C)[C@H](CC[C@@H]4[C@@H]3C[C@@H](O)[C@]3(C)[C@@H](C5=CC(=O)OC5)CC[C@]43O)C2)C[C@H](O)[C@@H]1O[C@H]1C[C@H](O)[C@H](O[C@H]2C[C@H](O)[C@H](O[C@@H]3O[C@H](CO)[C@@H](O)[C@H](O)[C@H]3O)[C@@H](C)O2)[C@@H](C)O1	·	-1%[53.3 µM]	-40%	?	i	76*
COC(=O)c1c(C)oc2ccc(N(C(=O)c3ccncc3)S(=O)(=O)c3cc(C)ccc3C)cc12	i	-21%	28µM*	-39%	i	20
O=C(Nc1ccc(S(=O)(=O)Nc2ccccc2Cl)c(Cl)c1)c1ccccn1	·	-1%	·	·	·	·
C[C@@H](c1nc(-c2ccc(C#N)cc2)cs1)[C@](O)(Cn1cncn1)c1cc(F)ccc1F	·	-1%	·	·	·	·
Cc1ccc(Cn2c(C)c(CNCc3ccc(OC(C)C)cc3)c(C(=O)O)c2C)cc1	i	7%	-28%	-26%	i	86*
C=CC(=O)Nc1cc(Nc2nccc(-c3c[nH]c4ccccc34)n2)c(OC)cc1N(C)CCN(C)C	·	-3%	·	·	·	·
COc1cc(OC)c(NS(=O)(=O)c2ccc3c(c2)NC(=O)CCS3)cc1Cl	i	-14%	28µM*	-49%	i	43
C/C=C/C=C/C=C/C(=O)O[C@@H]1C=C(CO)C(O)(C(=O)O)[C@@]2(C)CCCC(C)(C)[C@H]12 (stereo partly specified)	·	-1%[53.3 µM]	·	·	·	·
Fc1ccc2c(CCNCc3cccc(OCC(F)(F)C(F)F)c3)c[nH]c2c1	·	-1%	·	·	·	·
CSC(Cc1ccc(Cl)cc1)C(=O)Nc1ccc(Cl)cc1C(=O)O (stereo unspecified)	·	-37%	·	·	·	·
COc1ccc(NC(=O)CSc2nc(-c3ccco3)cc(C(F)(F)F)n2)cc1	i	3%	-29%	-25%	i	95*
Cc1c(C(=O)N2CCOc3ccc(-c4ccc(N)nc4)cc3C2)ccc(S(C)(=O)=O)c1F	·	5%	·	·	·	·
CCOc1ccc(S(=O)(=O)N2CCC(n3c(C)nc4cccnc43)CC2)cc1	i	-12%	?	-25%	i	76*
COc1ccc(CCNC(=O)c2c(C)nn(-c3ccc(F)cc3)c2-n2cccc2)cc1OC	i	-9%	20µM*	-34%	i	17
O=C(CSc1nc2cc3ccccc3cc2[nH]1)Nc1ccc(F)cc1	i	-12%	-24%	-8%	i	65*
COCCCn1c(=N)c(C(=O)NC2CCCC2)cc2c(=O)n3cccc(C)c3nc21	i	2%	2%	-16%	25µM*	-4
Cc1cc(C)cc(NC(=O)COc2cccc3c(=O)n(C)ccc23)c1	i	20%	-13%	-19%	i	86*
SMILES	B2AR arrestin ag	FH mod	HTT promoter inh	HTT-AS act	GALC G270D act	GPR32 ag
CC(=O)N1CCc2cc(S(=O)(=O)NC(Cc3ccccc3)C(=O)Nc3ccc(Cl)cc3)ccc21 (stereo unspecified)	i	6%	-26%	3%	i	96*
Cc1cccc(C)c1OCC(=O)Nc1nonc1-c1ccc(Br)cc1	i	-18%	-14%	-22%	i	-1
Cc1ccc(-n2ccnc(NCCc3ccccc3)c2=O)cc1C	i	-15%	12%	7%	i	16
CCOc1ccccc1N1CC(c2nc3ccccc3n2CCCOc2ccc(OC)cc2)CC1=O (stereo unspecified)	i	-13%	-7%	-2%	i	1
COc1ccc([C@H]2OC[C@H]3O[C@@H](O[C@H]4[C@@H]2NC[C@@H]4O)[C@H](O)[C@H]3O)cc1	·	3%[53.3 µM]	·	·	·	·
CCOc1ccccc1C(=O)Nc1cc2c(cc1N1CCCCC1)n(C)c(=O)n2C	i	·	·	·	·	70*
O=C(CC1N=C2c3ccccc3N=C(SCc3ccc(Cl)cc3)N2C1=O)NCCc1ccccc1 (stereo unspecified)	i	?	?	-22%	i	74*
CCOc1ccc(NC(=O)N(Cc2ccc(CC)cc2)Cc2cn[nH]c2-c2ccc(OC)cc2)cc1	i	?	?	-20%	i	-22
CCc1ccc(NS(=O)(=O)c2ccc3[nH]cc(C(=O)NCCc4ccccc4)c(=O)c3c2)cc1	i	-11%	0%	14%	i	-8
COC1=CC(=O)O[C@@H](CCc2ccccc2)[C@@H]1O	·	7%	·	·	·	·
CCCCOC(=O)c1cccc(NC(=O)c2cc3ccccc3o2)c1	i	-28%	10µM*	-52%	i	19
Cc1ccc(CN2COc3ccc4c(C)cc(=O)oc4c3C2)cc1	i	-4%	-5%	-7%	25µM*	5
CCC(=O)Nc1ccc2nc(SCc3ccc(C)cc3)sc2c1	i	-5%	-4%	3%	i	86*
CCC(C(=O)NCCc1cc(OC)ccc1OC)n1nc(C)c2c(C)n(-c3ccccc3)nc2c1=O (stereo unspecified)	i	-2%	?	-12%	i	-7
Cc1cc(-c2nc(-c3ccc(OC(F)(F)F)cc3)no2)nn1Cc1ccnc(N2CCN(C3CC3)CC2)c1	·	-5%	·	·	·	·
